Measurements from the supplement of paper PMC6555819.

Tested on: LXRb:RXRa (NR concentration 270 nM, RXRa partner concentration 90 nM)
Test: PBM binding z-score (relative to random genomic background probes); higher = stronger binding; sequences stand for … in GC…GCGATTGACAGCGTAGAATGAAGG
Method: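 Protein-binding microarray (Agilent 4x180K custom design, double-stranded 60-nt probes: 5' GC cap, 34-nt variable region, 24-nt constant primer region; full probe sequence given). Purified or IVT nuclear receptor:RXRα heterodimers (3:1 NR:RXRα, mostly 270:90 nM) or homodimers were incubated for 1 h in PBS with 2% milk and no ligand, then detected with Alexa488 antibodies. Fluorescence from o1-orientation probes (~5 replicates averaged) was converted to z-scores against 500 random hg19 background probes. Variable regions are seed direct-repeat (DR0–DR5) sites, all their single-nucleotide variants and half-site ablations.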

Going from CGAACGAGGTCATGAGTTGATAGCAAATGCCGAT to CCTCGGAGGTCAACAGGAGGTCAGAGCTGCCAGA, the PBM binding z-score rises from 4.51 to 5.75.

Going from TGTATGAGGTTAAAGATCAGGGAACGTGGCGTCG to CCTACTGGGCCAAAGGTGATTGATTCCAATGCTC, the PBM binding z-score falls from 2.16 to 0.206.

Going from TCTTGTAGATCAACAGGAGGTTAATAAAGATCGA to GCTGCGAGGTCAACTGATGGTCAGCTAAAGCTCG, the PBM binding z-score rises from 1.49 to 5.07.

First: GCTGCTAGGTCAACTGATGGCCAGCTAAAGCTCG
Second: AGTCAAAGTTCAGGACGAGGTAACGTTAAGCACG
The PBM binding z-score of the first is lower: 1.66 for the first, 1.77 for the second.

First: CCTACTGGACCAAGGTCATTGATCAGTCAAAGCA
Second: CAAACCAGGTCAAAGGTCAAAGTCGAGCCAACCA
The PBM binding z-score of the first is lower: 3.46 for the first, 7.49 for the second.

Compared with TACCCTAGGTCATTGGGCCAGTATAGTACGCATC, CCTACTGGGCCGTTCAGAGGTCATTGATCATATG is lower in PBM binding z-score: 4.07 for the first, 3.55 for the second.

Going from CGAACTAGGTCATCCAGGTCAGTGAATACATTGA to CCTACTGGGCCAAAAAGTTCATTGATGCCGATAA, the PBM binding z-score falls from 2.98 to 1.09.

Going from TAGCCTAGGTCATGCGGCCCAGTATAGTGTCGGC to TAGCCTAGGTCACATCGGGCCAGTATACGCTATA, the PBM binding z-score rises from 1.69 to 2.29.

Compared with GATATAGGGTCAGCTAGAGGCCAGAGTATGGAAA, CGAACTAGGTCAAAGGACATTGAAAGGCGACGTA is lower in PBM binding z-score: 2.77 for the first, 2.06 for the second.

Compared with CCTAGTTGGTCAAGGTCACACCCGCTATAGGTAC, TAGCCTAGTTCATTCAGGGGCCAGTATAGAAAGC is lower in PBM binding z-score: 3.5 for the first, 0.643 for the second.

First: ATATGTAGGTTAAGCGTCATTCAGGTTGGTTCGC
Second: CAAACTAGGTCAAGAGGTCAAAGTTCGCTTCCCG
The PBM binding z-score of the first is lower: 0.883 for the first, 6.05 for the second.

First: TAGCCTAGGGCATTCAGGGGCCAGTATAGAAAGC
Second: ACTCGGTGGACAAAGGTCAGAGCTACGCCAGTGA
The PBM binding z-score of the first is lower: -0.231 for the first, 2.99 for the second.
